Inconclusive results are not listed. The source made the active and inactive calls. The call rests on the fitted dose curve; in most records, active means well fitted curve in the direction sought with a large enough effect; inconclusive means small, poorly fitted or top-dose-only effect, or another doubt; inactive means no such curve, though single readings can be large; an effect the other way counts as inactive or inconclusive.
Tests used:
[1] = qHTS assay for measurement of the activity of small molecule inhibitors on Zika virus induced Caspase-3 activity in human iPSC derived neural progenitor cells (hNPCs) (AID 1224857); settings: hNPCs ZIKV-induced caspase-3/7, Caspase-Glo luminescence, 6 h; series mostly up to 45.7 µM; further: nearly all actives have a fitted effect of over 65% in size
Outline: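 Caspase-3/7 induction by a 6-hour ZIKV infection was quantified with a luminescent Caspase-Glo 3/7 reagent incubated 30 minutes at room temperature. Compounds were preincubated with hNPCs for 1 hour; inhibition was calculated against uninfected and infected control wells.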

[2] = qHTS assay for measurement of the activity of small molecule inhibitors on Zika virus induced Caspase-3 activity in human astrocytoma cells (AID 1224859); settings: SNB-19 ZIKV-induced caspase-3/7, luminescence, 6 h; series mostly up to 45.7 µM
Outline: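 In SNB-19 cells plated at 250 cells/well and grown 16-20 h, compounds were applied 1 h before ZIKV (2 FFU/cell). Six hours later caspase-3/7 luminescence was recorded.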

[3] = qHTS assay to identify small molecule inhibitors of chordoma cells - UCH-1 (AID 1259355); settings: UCH-1 chordoma viability, CellTiter-Glo, 48 h, combination, with auranofin plus four topoisomerase inhibitors; series mostly up to 46.1 µM; further: nearly all actives have a fitted effect of over 55% in size
Outline: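 Seed 800 cells per well; incubate overnight at 37 C, 5% CO2. Add test compounds (15 concentrations), then the auranofin–topoisomerase-agent combination. Incubate 48hr, add CellTiter-Glo, wait 30min, read luminescence.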

Measured: outcome

C[N+](C)(C)CC[N+]1(C)Cc2c(Cl)c(Cl)c(Cl)c(Cl)c2C1
inactive: all assays above

COc1cc(O)cc(O)c1
inactive: all assays above

CCCCCCCCCCCCCCCCC(C(=O)O)C(O)(CC(=O)O)C(=O)O (stereo unspecified)
inactive: all assays above

C[N+](C)(C)CC(O)CC(=O)[O-] (stereo unspecified)
inactive: all assays above

CCN1CC(CCN2CCOCC2)C(c2ccccc2)(c2ccccc2)C1=O (stereo unspecified)
inactive: all assays above

C[C@@H]1O[C@@H](OC[C@H]2O[C@@H](Oc3c(-c4ccc(O)c(O)c4)oc4cc(O)cc(O)c4c3=O)[C@H](O)[C@@H](O)[C@@H]2O)[C@H](O)[C@H](O)[C@H]1O
inactive: all assays above

O=C(OOC(=O)c1ccccc1)c1ccccc1
inactive: all assays above

CC(=O)NS(=O)(=O)c1ccc(N)cc1
inactive: all assays above

CC[C@H](C)[C@H](N)C(=O)O
inactive: all assays above

OC[C@@H](O)[C@@H](O)[C@H](O)[C@H](O)CO
inactive: all assays above

CN/C(=C\[N+](=O)[O-])NCCSCc1csc(CN(C)C)n1
inactive: all assays above

CC(=O)Nc1ccc(C(=O)O)cc1
inactive: all assays above

CC(=O)N[C@H]1[C@H]([C@H](O)[C@H](O)CO)OC(C(=O)O)=C[C@@H]1N=C(N)N
inactive: all assays above

CCc1cccc(CC)c1NC(=O)CN(CC(=O)O)CC(=O)O
inactive: all assays above

O=c1[nH]c(=O)c2ccccc2o1
inactive: all assays above

C=CCNC(N)=S
inactive: all assays above

CC(C)CCOC(=O)c1ccc(N(C)C)cc1
inactive: all assays above

Cc1cc(-n2nc3ccc(Cl)cc3n2)c(O)c(C(C)(C)C)c1
inactive: all assays above

CCCCCC(N)=O
inactive: all assays above

CCN(CC)CCc1nc(-c2ccccc2)no1
inactive: all assays above

CC(O)CCCCn1c(=O)c2c(ncn2C)n(C)c1=O (stereo unspecified)
inactive: all assays above

NC(=O)c1ccc([N+](=O)[O-])cc1Cl
inactive: all assays above

CC(C)(C)C(=O)OCOC(=O)[C@@H]1N2C(=O)[C@@H](NC(=O)[C@H](N)c3ccccc3)[C@H]2SC1(C)C
inactive: all assays above

Cc1ccc(S(=O)(=O)NC(=O)NC2CCCCCCC2)cc1
inactive: all assays above

CC(=O)N[C@@H](Cc1ccc(O)cc1)C(=O)O
inactive: all assays above

CC(=O)NCc1c(I)c(NC(C)=O)c(I)c(C(=O)O)c1I
inactive: all assays above

Cc1c(N(C)C)c(=O)n(-c2ccccc2)n1C
inactive: all assays above
